High-throughput results: PubChem, National Center for Advancing Translational Sciences (NCATS)
Rows were chosen to be rich in hits. Some 12% of all compounds tested hit in one or more screens of this group.
BAZ2B inh = qHTS Assay for Inhibitors of BAZ2B | Bromodomain adjacent to zinc finger domain protein 2B (Homo sapiens), Q9UIF8 | AlphaScreen BAZ2B-H3K14Ac peptide displacement | Potency, µM (highest dose often 114 µM), for the others: at the top dose activity change, negative = inhibition, actives largely listed as inhibitors | hit rate 4.4% among 360,000 | AID 504333, 2011; further: potency means the concentration at half of the fitted maximal effect; on the % scale 0 is the no-effect control and ±100 the full control effect; nearly all actives have a fitted effect of over 60% in size
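Multi-concentration screen (max 110 uM) measuring displacement of acetylated histone H3 peptide from BAZ2B by AlphaScreen, using 50 nM protein, 50 nM peptide and 10 ug/mL streptavidin donor plus Ni-chelate acceptor beads.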
PI5P4K alpha inh = qHTS for Inhibitors of phosphatidylinositol 5-phosphate 4-kinase (PI5P4K); Phosphatidylinositol 5-phosphate 4-kinase type-2 alpha (Homo sapiens), P48426; PI5P4Kalpha enzyme, ADP-Glo luminescence, 60 min; active compounds read low; max response, %; hit rate 1.2% among 330,000; active means max response of -50% or lower; inconclusive means between -30% and -50%; inactive means -30% or higher; further: value at the top dose of about 77 µM; on the % scale 0 is the no-effect control and ±100 the full control effect
Target sequence (P48426 whole entry, looked up): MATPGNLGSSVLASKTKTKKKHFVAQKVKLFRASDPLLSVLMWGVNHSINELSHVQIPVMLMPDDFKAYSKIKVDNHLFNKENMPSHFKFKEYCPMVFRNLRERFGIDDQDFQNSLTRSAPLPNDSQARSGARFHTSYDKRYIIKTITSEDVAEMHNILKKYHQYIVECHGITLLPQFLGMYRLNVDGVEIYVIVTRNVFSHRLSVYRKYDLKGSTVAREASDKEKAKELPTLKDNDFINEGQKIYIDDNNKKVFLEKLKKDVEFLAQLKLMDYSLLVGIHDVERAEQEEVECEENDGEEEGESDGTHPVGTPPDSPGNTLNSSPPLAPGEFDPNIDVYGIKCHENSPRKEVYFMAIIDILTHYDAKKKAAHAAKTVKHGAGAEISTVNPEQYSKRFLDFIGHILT
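Single end-point luminescence (ADP-Glo) quantified ADP from PI5P4Kalpha turnover; ATP 5 microM final, 1 h at RT, 0.1% CHAPS and 0.28 mM EGTA in HEPES pH 7.4.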
G9a block = qHTS Assay for Inhibitors of Histone Lysine Methyltransferase G9a | Histone-lysine N-methyltransferase EHMT2 (Homo sapiens), Q96KQ7 | G9a H3K9 monomethylation, AlphaScreen, 2 h | Potency, µM (series often up to 102 µM), inactives show top-dose activity, negative = inhibition, most hits filed as inhibitors | hit rate 8.8% among 350,000 | AID 504332, 2011; further: potency means the concentration at half of the fitted maximal effect; on the % scale 0 is the no-effect control and ±100 the full control effect; nearly all actives have a fitted effect of over 75% in size
Target sequence (Q96KQ7 913-1193 limits assumed): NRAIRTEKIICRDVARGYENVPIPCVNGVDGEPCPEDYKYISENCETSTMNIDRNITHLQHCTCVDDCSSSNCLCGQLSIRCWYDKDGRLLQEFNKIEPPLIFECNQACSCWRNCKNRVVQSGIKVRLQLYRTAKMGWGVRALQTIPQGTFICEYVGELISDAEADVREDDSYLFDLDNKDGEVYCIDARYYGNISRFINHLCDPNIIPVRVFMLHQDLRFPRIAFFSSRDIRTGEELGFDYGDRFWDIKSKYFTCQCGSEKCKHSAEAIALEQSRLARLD
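Using a bead-based AlphaScreen, monomethylated H3K9 product from 2 h room-temperature reactions (G9a 20 nM, peptide 500 nM, SAM 20 uM) was detected with 0.5 ug/mL rabbit anti-H3K9me1 antibody.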
PLK1 PBD block = qHTS for Inhibitors of PLK1-PDB (polo-like kinase 1 - polo-box domain): Primary Screen. Plk1 PBD binding of FITC phosphopeptide, fluorescence polarization. Potency, µM, inactives show max response, negative = inhibition, usual class: inhibitors. hit rate 2.8% among 360,000; further: potency means the concentration at half of the fitted maximal effect; series mostly up to about 57 µM; on the % scale 0 is the no-effect control and ±100 the full control effect; nearly all actives have a fitted effect of over 65% in size
HP1b binding inh = HTS for Inhibitors of HP1-beta Chromodomain Interactions with Methylated Histone Tails | AlphaScreen HP1-beta / biotin-H3K9me3 peptide binding | Potency, µM (highest dose often 114 µM), for inactives: at the top dose activity change, negative = inhibition, actives largely listed as inhibitors | Chromobox protein homolog 1 (Homo sapiens), P83916 | hit rate 0.56% among 390,000; further: potency means the concentration at half of the fitted maximal effect; nearly all actives have a fitted effect of over 70% in size
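HP1-beta protein (50 nM final) preincubated 30 min at room temperature with biotinylated H3(1-18)K9me3 peptide (50 nM) in PBS pH 7.4, 0.01% Tween-20, then compound added for 30 min. AlphaScreen streptavidin donor/nickel chelate acceptor beads (10 ug/mL final), 30 min dark, luminescence read.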
JMJD2A Tudor = qHTS Assay for Inhibitors of JMJD2A-Tudor Domain; Lysine-specific demethylase 4A (Homo sapiens), O75164; AlphaScreen JMJD2A-Tudor / H3K4me3 peptide binding; Potency, µM (series often up to 114 µM), for the others: at the top dose activity change, negative = inhibition, usual class: inhibitors; hit rate 4.4% among 390,000; further: potency means the concentration at half of the fitted maximal effect; on the % scale 0 is the no-effect control and ±100 the full control effect; nearly all actives have a fitted effect of over 50% in size
* = called active by the depositor; ? = inconclusive; · = not tested or not shown; ! = not active in a repeat; [ ] = dose if it differs, or a comment. Unless noted, the call rests on the fitted dose curve; in most records, active means well fitted curve in the direction sought with a large enough effect; inconclusive means small, poorly fitted or top-dose-only effect, or another doubt; inactive means no such curve, though single readings can be large; an effect the other way counts as inactive or inconclusive.

SMILES	BAZ2B inh	PI5P4K alpha inh	G9a block	PLK1 PBD block	HP1b binding inh	JMJD2A Tudor
C/C(O)=C\c1nc2ccccc2oc1=O	-7%	3	?	-30%	-13%	-13%[11.4 µM]
O=S(=O)(Nc1ccc(O)c2ccccc12)c1ccc(Br)cc1	45µM*	·	40µM*	·	·	·
Cc1ccc(C)c(Nc2ccc3nonc3c2[N+](=O)[O-])c1	?	7	?	-5%	?	-36%
Cc1ccc2occ(CC(=O)Nc3ccc(S(=O)(=O)N4CCC(C)CC4)cc3)c2c1	-13%	·	?	·	11%	-28%
Cc1ccc(CCNC(=O)C(C)n2nc(C)c3c(C)n(-c4ccc(C)cc4)nc3c2=O)cc1 (stereo not drawn)	-5%	·	?	·	29%	0%
COc1ccc(CCNc2oc(COc3cccc(C)c3)nc2C#N)cc1OC	?	·	14µM*	·	?	?
CCOc1ccc(/C(O)=C2/C(=O)C(=O)N(c3ccccn3)C2c2ccc(C)cc2)c(C)c1 (stereo not drawn)	1%	-6	50µM*	-12%	?	35µM*
COc1ccc(CNC(=O)C2CCCN2C(=O)NCc2ccccc2)cc1 (stereo not drawn)	-21%	7	48%	1%	43%	8%
COc1ccc(CCNC(=O)c2ccc3c(c2)N(Cc2ccc(F)cc2)C(=O)c2ccccc2S3(=O)=O)cc1OC	-10%	·	-12%[59 µM]	·	20%	-16%
O=C1CCCN1CCCNc1ccc2nnc(CCC(=O)N3CCN(c4ccc(F)cc4)CC3)n2n1	-39%	0	-49%	27µM*	-5%	?
Cc1ccc(-c2cn3c4c(=O)n(C)c(=O)n(C)c4nc3n2-c2cccc(Cl)c2)cc1	-1%	·	2%[59 µM]	·	56%	-5%
Cc1ccc2ncccc2c1[N+](=O)[O-]	3%	1	-7%	-9%	13%	-20%
CCCSc1ncc(Cl)c(C(=O)N2CCN(c3ccc(OC)cc3)CC2)n1	35µM*	·	10µM*	·	-11%	?
O=C(O)c1ccc(N/N=C/c2cccc3cccnc23)cc1	71µM*	2	·	-20%	87%	-5%[11.4 µM]
CC1CCC(C(C)C)C(OCC(O)C[N+]2(C)CCCCC2)C1 (stereo not drawn)	-29%	-4	50µM*	6%	?	-11%
CN(Cc1ccccc1)C(=O)c1[nH]c(C(F)(F)F)nc1-c1ccccc1	·	2	·	7%	·	·
CCC(C)C(N)C(=O)N1CCCC1C(=O)NC(C(=O)O)C(C)CC (stereo not drawn)	·	1	·	1%	1%	·
Cc1ccc(NC(=O)CN2C(=O)CCc3ccccc32)cc1C	79µM*	·	-37%[59 µM]	·	-19%	?
CCOC(=O)c1c(/N=C/c2cc([N+](=O)[O-])ccc2O)sc(C)c1C	?	-2	?	8%	30%	-10%
CC(=O)c1ccc(N2CCN(CC(=O)N(CC(C)C)c3c(N)n(CC(C)C)c(=O)[nH]c3=O)CC2)cc1	-37%	2	-3%	6%	50%	-24%
COc1ccccc1CNS(=O)(=O)c1ccc(-n2cnnn2)c(OC)c1	-18%	0	28µM*	-7%	-17%	-10%
CN(C)C(=O)CSc1ncccc1-c1nc2ccccc2[nH]1	-14%	-10	-22%	-11%	56%	-3%
CN(C)c1ccc(-c2csc(C(C)(O)c3cccc(F)c3)n2)cc1 (stereo not drawn)	·	22	·	-3%	·	·
O=[N+]([O-])c1cc(/C=N/N2CCN(C3c4ccccc4-c4ccccc43)CC2)ccc1Cl	?	0	?	-2%	-6%	?
Cc1ccc2c(c1)nnn2C1CCN(CC(=O)N(c2ccccc2)c2ccccc2)CC1	-16%	-2	25%[59 µM]	-10%	16%	-32%
SMILES	BAZ2B inh	PI5P4K alpha inh	G9a block	PLK1 PBD block	HP1b binding inh	JMJD2A Tudor
C/C(=N\NC(=O)c1cc2ccccc2cc1O)c1ccc(C)o1	-10%	-61*	·	1%	7%	-33%
O=C(CSC(=S)N1CCOCC1)c1cc2ccccc2oc1=O	-24%	1	71µM*	-21%	-3%	-30%
Cc1cc(C)c2nc(NC(=O)c3ccc(S(=O)(=O)N4CCC(C)CC4)cc3)sc2c1	1%	·	2%[59 µM]	·	24%[57 µM]	0%
CCOC(=O)c1c(C)[nH]c(NC(=O)NNC(=O)c2ccccc2Cl)c1C	4%	0	19%[2.33 µM]	-9%	33%	-16%
COc1ccccc1NC(=O)CN1CCN(CC(=O)Nc2ccc(S(N)(=O)=O)cc2)CC1	4%	4	45µM*	-13%	24%	-9%
CN[C@H](CC(=O)O)C(=O)O	·	0	22µM*!	-13%	-20%	22µM*
Cc1ccc(-c2nc(CS(=O)(=O)CC(=O)N3CCN(c4cccc(C)c4C)CC3)c(C)o2)cc1	-8%	·	-44%[59 µM]	·	16%	-3%
CCN(c1ccc(NC(=O)COC(=O)c2ccc3ccccc3n2)cc1)C(C)C	35µM*	·	?	-11%	22µM*	25µM*
CCN(CC)S(=O)(=O)c1ccc(N2CCCCS2(=O)=O)cc1	-3%	·	1%[59 µM]	·	25%	-3%
Cc1nc2nc(C)c(NS(=O)(=O)c3ccc(Cl)cc3)c(=O)n2[nH]1	7%	-1	?	1%	-6%	-6%
CCCC(=O)Nc1ccc2c(c1)nc(CN1CCN(C(C)=O)CC1)n2C	1%[57.1 µM]	-3	50µM*	-4%	29%	10%
CN(C)CCNCCCOc1ccccc1-c1ccccc1	40µM*	·	8.9µM*	·	·	·
CC1=NN(c2ccc(C(F)(F)F)cn2)C(=O)C1	8.9µM*	0	-7%	-18%	40%	79µM*
O=C(c1cccc(S(=O)(=O)N2CCN(c3ccccc3)CC2)c1)N1CCCCCCC1	-9%	-3	14%[0.501 µM]	0%	9%	-31%
